The results in this text go back to PubChem BioAssay (Tox21).

Test [1] concerns the target Thyrotropin receptor (Homo sapiens) (UniProt P16473). The test is described as follows: qHTS assay to identify small molecule agonists of the thyroid stimulating hormone receptor (TSHR) signaling pathway (AID 1224843; calls by dose curve; also: nearly all actives have a fitted effect of over 45% in size; also: potency is read from the fitted curve at half-maximal effect). The method, boiled down: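 Agonist activity read as cAMP rise via d2/cryptate HTRF competition, 1 h room-temperature detection, in HEK293 cells expressing TSHR. Fifteen-point titrations, each run in triplicate, with a 30 min room-temperature incubation beforehand.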

Test [2] in a line: qHTS assay to identify small molecule agonists of the hypoxia (HIF-1) signaling pathway - cell viability counter screen (AID 1224844; calls by dose curve; also: nearly all actives have a fitted effect of over 50% in size; also: potency is read from the fitted curve at half-maximal effect). In short, it runs like this: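 Same wells as the HIF-1 reporter screen; ME-180 cells carrying HRE-bla, 17 hr treatment at 37C; CellTiter-Glo luminescence read after 30 min at room temperature.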
Test [3] in a line: qHTS assay to identify small molecule agonists of the hypoxia (HIF-1) signaling pathway (AID 1224846; active = well fitted activation curve with a large enough effect in the signal ratio in the repeat runs, not every such curve was filed as active; the % refers to the signal ratio). The method, boiled down: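 In ME-180 cells bearing an HRE-bla construct, 17 h treatment with DMSO-dissolved compounds at 37C was followed by CCF4-AM loading to quantify reporter induction.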
Test [4] in a line: qHTS assay to identify small molecule agonists of H2AX - cell viability counter screen (AID 1224847; calls by dose curve; also: nearly all actives have a fitted effect of over 30% in size; also: potency is read from the fitted curve at half-maximal effect). The method, boiled down:
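Cytotoxicity counter screen in wild-type CHO-K1 cells: a 3 hr compound treatment at 37C across 15 concentrations, followed by CellTiter-Glo luminescence to gauge viable cells.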

The nature of test [5]: qHTS assay to identify small molecule antagonists of the estrogen related receptor (ERR) signaling pathway from Tox21 library (AID 1224848). Also: nearly all actives have a fitted effect of over 50% in size. Also: potency is read from the fitted curve at half-maximal effect. In short, it runs like this: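 Luciferase luminescence (ONE-Glo, 30 min room temperature) was the read-out. Cells of the NTP-supplied ERR line, 2,000 per well, were given 6 h at 37 C before compound addition in DMSO and 18 h exposure at 37 C.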

A short description of test [6]: qHTS assay to identify small molecule agonists of the estrogen related receptor (ERR) signaling pathway from Tox21 library (AID 1224849; calls by dose curve; also: nearly all actives have a fitted effect of over 15% in size). Conditions: ERR reporter cell line, ONE-Glo luciferase, 18 h; at 92.4 µM (top of the series) unless noted. The method, boiled down: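 Reporter cells (ERR, NTP source) treated with Tox21 10K compounds 18 h, 37 C. Readout: ONE-Glo luminescence, 30 min RT.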

Test [7] in a line: qHTS RealTime-Glo MT Cell Viability Assay in HEK293 cells - 32 hour (AID 1224868). Also: nearly all actives have a fitted effect of over 50% in size. Also: potency is read from the fitted curve at half-maximal effect. The method, boiled down:
(§1)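 Nonlytic real-time viability readout: viable cells convert prosubstrate to NanoLuc substrate, giving luminescence proportional to live cell number. HEK293, 600 cells/well, compound added after 5 h, continuous culture at 37 C.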

Test [8] is described as follows: A CellTox Green Cytotoxicity Assay to monitor cytotoxicity in HEK293 cells - 0 hour (AID 1224869). Also: nearly all actives have a fitted effect of over 50% in size. The method, boiled down:
(§2)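 Homogeneous no-lysis format: HEK293 cell suspension mixed with CellTox Green reagent, seeded, incubated 5 h at 37 C/5% CO2, then dosed by pintool with compound in DMSO.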

Test [9] can be described thus: A CellTox Green Cytotoxicity Assay to monitor cytotoxicity in HEK293 cells - 40 hour (AID 1224871). Also: nearly all actives have a fitted effect of over 45% in size. Also: potency is read from the fitted curve at half-maximal effect. In short, it runs like this:
as §2

A short description of test [10]: qHTS RealTime-Glo MT Cell Viability Assay in HEK293 cells - 16 hour (AID 1224872). Also: nearly all actives have a fitted effect of over 50% in size. Also: potency is read from the fitted curve at half-maximal effect. The method, boiled down: as §1
Test [11] is described as follows: qHTS RealTime-Glo MT Cell Viability Assay in HepG2 cells - 8 hour (AID 1224873). Also: nearly all actives have a fitted effect of over 55% in size. The method, boiled down:
(§3)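 Real-time viability: cells seeded at 600 per well together with NanoLuc and cell-permeant prosubstrate, compounds added after 5 h incubation. Luminescence tracked at 0, 8, 16, 24, 32 and 40 h of exposure.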

Test [12] is described as follows: qHTS RealTime-Glo MT Cell Viability Assay in HEK293 cells - 40 hour (AID 1224874). Also: nearly all actives have a fitted effect of over 50% in size. Also: potency is read from the fitted curve at half-maximal effect. Conditions: RealTime-Glo luminescence; max response: active compounds read low. In short, it runs like this:
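Measured as luminescence from the same continuously cultured HEK293 wells at successive time points (0, 8, 16, 24, 32, 40 h) after compound addition. Reagent present from seeding; dosing at 5 h; incubation 37 C.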

Test [13] is described as follows: A CellTox Green Cytotoxicity Assay to monitor cytotoxicity in HEK293 cells - 24 hour (AID 1224875). Also: nearly all actives have a fitted effect of over 45% in size. The method, boiled down:
as §2

Test [14] in a line: A CellTox Green Cytotoxicity Assay to monitor cytotoxicity in HepG2 cells - 16 hour (AID 1224876). Also: nearly all actives have a fitted effect of over 45% in size. In short, it runs like this:
(§4)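 Fluorescent DNA-binding dye, 600 HepG2 cells/well, 5 h preincubation then compound in DMSO; same plates read at 0–40 h, 37 C.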

Test [15] in a line: qHTS RealTime-Glo MT Cell Viability Assay in HepG2 cells - 32 hour (AID 1224877). Also: nearly all actives have a fitted effect of over 55% in size. Also: potency is read from the fitted curve at half-maximal effect. In short, it runs like this: (§5)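 Luminescence read-out: viable HepG2 cells reduce a prosubstrate to a NanoLuc substrate, giving a signal proportional to live cell number. Reads taken at 0, 8, 16, 24, 32 and 40 h of compound exposure at 37 C.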
Test [16] is described as follows: A CellTox Green Cytotoxicity Assay to monitor cytotoxicity in HepG2 cells - 24 hour (AID 1224878). Also: nearly all actives have a fitted effect of over 45% in size. In short, it runs like this:
as §4

Test [17] is described as follows: A CellTox Green Cytotoxicity Assay to monitor cytotoxicity in HepG2 cells - 40 hour (AID 1224879). Also: nearly all actives have a fitted effect of over 40% in size. Also: potency is read from the fitted curve at half-maximal effect. The method, boiled down: as §4
Test [18] is described as follows: qHTS RealTime-Glo MT Cell Viability Assay in HepG2 cells - 24 hour (AID 1224867). Also: nearly all actives have a fitted effect of over 50% in size. Also: potency is read from the fitted curve at half-maximal effect. The method, boiled down: as §5
The nature of test [19]: qHTS RealTime-Glo MT Cell Viability Assay in HepG2 cells - 40 hour (AID 1224870). Also: nearly all actives have a fitted effect of over 50% in size. Also: potency is read from the fitted curve at half-maximal effect. In short, it runs like this:
as §3

Where “and” joins values, the source holds several entries; their conditions need not be identical. Equal entries are not always repeated. Unmarked numbers belong to inactive results. Records with an inconclusive call do not appear. Calls of active or inactive are those of the source. Unless noted, calls follow the shape of the dose curve; as a rule, active = well fitted curve in the direction sought with a large enough effect in the repeat runs; inconclusive = weak or mixed curves; inactive = no such curve, though single readings can be large; an effect the other way counts as inactive or inconclusive.
% is scaled to controls: 0 for no effect and ±100 for the full control effect.

Thyrotropin receptor (Homo sapiens), sequence (P16473 whole entry, looked up): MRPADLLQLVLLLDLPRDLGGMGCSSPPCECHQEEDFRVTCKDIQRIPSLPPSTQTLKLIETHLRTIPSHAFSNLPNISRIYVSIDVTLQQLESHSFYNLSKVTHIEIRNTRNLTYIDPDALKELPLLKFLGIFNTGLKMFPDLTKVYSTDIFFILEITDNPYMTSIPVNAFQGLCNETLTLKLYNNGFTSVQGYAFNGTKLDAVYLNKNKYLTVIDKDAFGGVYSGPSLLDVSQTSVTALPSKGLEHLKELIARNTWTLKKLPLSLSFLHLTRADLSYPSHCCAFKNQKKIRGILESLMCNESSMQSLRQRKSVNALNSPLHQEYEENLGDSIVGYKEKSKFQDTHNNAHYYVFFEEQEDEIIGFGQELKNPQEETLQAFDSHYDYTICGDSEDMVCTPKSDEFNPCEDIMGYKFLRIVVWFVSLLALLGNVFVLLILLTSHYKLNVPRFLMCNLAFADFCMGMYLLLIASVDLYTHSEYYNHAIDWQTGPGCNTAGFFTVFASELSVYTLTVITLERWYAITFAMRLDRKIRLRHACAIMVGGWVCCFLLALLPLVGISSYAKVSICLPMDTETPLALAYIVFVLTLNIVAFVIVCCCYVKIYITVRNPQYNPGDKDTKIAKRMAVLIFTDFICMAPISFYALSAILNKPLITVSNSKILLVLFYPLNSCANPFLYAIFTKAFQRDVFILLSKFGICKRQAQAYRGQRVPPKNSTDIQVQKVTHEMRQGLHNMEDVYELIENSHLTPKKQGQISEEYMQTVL

With `CCOP(=O)(OCC)SCCSCC`, the Potency result in test [1], in test [2], in [4], in test [5], in test [7] and in [8] was “inactive” throughout. For the same molecule, the Potency result in [9], in test [10], in [11], in [13], in [14] and in test [15] was “inactive” in each case. Also, the Potency entry in [16] and in [17] was “inactive” in each case. In addition, the molecule was classed as inactive in [3]. The activity change, positive = activation in [6] was -5.82% and 8.45%. The max response in test [12] was 0.908% and 6.69%.
Consider `CCOP(=S)(OCC)SCn1nnc2ccccc2c1=O`, for which the Potency entry in test [1], in [2], in test [18], in [8], in test [9] and in [13] was “inactive” in each case. Moreover, the Potency entry in test [14], in test [15], in test [16] and in [17] was “inactive” throughout. The call in [3] was inactive. Besides, the Potency in test [5] was 27.3 µM (active); in test [7] it was 21.9 µM (active); in [10], 21.9 µM (active); in [12], 19.5 µM (active). Besides, the activity change, positive = activation in test [6] is -48.2%.
For the molecule `CC(C)(C)c1cc([N+](=O)[O-])cc([N+](=O)[O-])c1O`, the Potency entry in [1], in test [2], in [4], in [18], in [8] and in test [11] was “inactive” each time. The Potency result in test [13], in test [14] and in test [16] was “inactive” throughout. Moreover, the molecule was called inactive in [3].
With `O=[N+]([O-])c1cc(C(F)(F)F)cc([N+](=O)[O-])c1Cl`, the Potency entry in [1], in [4], in [18], in [8], in test [9] and in test [13] was “inactive” each time. The Potency entry in test [14], in [15], in test [16] and in test [17] was “inactive” in each case. For the same molecule, the result in [3] was inactive. Besides, the Potency in test [5] was 61.4 µM (active). The activity change, positive = activation in [6] is -42.9%.
Take `CCCCCC[N+](=O)[O-]`: the Potency entry in test [1], in test [2], in [4], in [18], in test [7] and in [8] was “inactive” throughout. In addition, the Potency entry in [19], in test [9], in test [10], in test [11], in test [13] and in [14] was “inactive” throughout. Also, the Potency entry in test [15], in [16] and in test [17] was “inactive” throughout. Moreover, the outcome in [3] was inactive. Further, the max response in test [12] is 4.3%.
Consider `CCC(C)(NC(=O)c1cc(Cl)c(C)c(Cl)c1)C(=O)CCl` (configuration not stated), for which the Potency is 43.5 µM (active) in test [1]; 34.9 µM (active) in test [2]; 114 µM (active) in [4]; 9.75 µM (active) in test [5]; 49.3 µM (active) in [18]; 19.6 µM (active) in test [7]. The Potency was 49.3 µM (active) in test [19]; 43.9 µM (active) in test [9]; 27.7 µM (active) in test [10]; 13.9 µM (active) in test [12]; 49.3 µM (active) in test [15]; 49.3 µM (active) in test [17]. Also, in [6], the activity change, positive = activation was -68.6%. For the same molecule, in test [8], the Potency result was “inactive”.
Take `Cn1sc(Cl)cc1=O`: the Potency result in test [1], in test [2], in test [4], in test [5], in test [7] and in [8] was “inactive” each time. The Potency result in [19], in test [9], in [10], in test [11], in test [13] and in [14] was “inactive” throughout. In addition, the Potency entry in test [15], in test [16] and in test [17] was “inactive” throughout. The molecule was called inactive in test [3]. Further, the activity change, positive = activation in test [6] was 1.6%. Also, in test [12], the max response was -14%.
With `C=CCN1CC[C@]23c4c5ccc(O)c4O[C@H]2C(=O)CC[C@@]3(O)[C@H]1C5`, the Potency result in test [1], in test [2], in test [4], in test [5], in [18] and in test [7] was “inactive” throughout. Besides, the Potency result in test [8], in test [19], in [9], in test [10], in test [11] and in test [13] was “inactive” throughout. Further, the Potency entry in test [15], in [16] and in [17] was “inactive” in each case. Also, the activity change, positive = activation in [6] was -6.24% [at 42.5 µM]. Also, the max response in [12] was -0.323%.
